Test results: PubChem BioAssay AID1030 (National Center for Advancing Translational Sciences (NCATS), 2008)
Values joined by “and” are separate entries in the source; they are usually repeats but may differ in a detail not shown here. Identical values can stand only once. Among all 220,000 compounds or so, about 16,000 (7.3%) were called active. Another 25% or so got no clear call; they are omitted. Calls come from the whole dose curve; as a rule, active = well fitted inhibition curve with a large enough effect (not every such curve was filed as active); inconclusive = small, poorly fitted or top-dose-only effect, or another doubt; inactive = no such curve, though single readings can be large or run the other way. What follows is part of a selection rich in actives, with near analogues and random picks from the rest. A structure can be active in one record and inactive in another.

molecular target: Aldehyde dehydrogenase 1A1 (Homo sapiens) (UniProt P00352); assay: qHTS Assay for Inhibitors of Aldehyde Dehydrogenase 1 (ALDH1A1); details: Purified ALDH1A1, NADH fluorescence, propionaldehyde substrate; series mostly up to 75.3 µM; activity, negative = inhibition: at the top concentration;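 for activity, negative = inhibition: plate controls were no enzyme wells and a reference inhibitor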
Potency is the fitted concentration of half-maximal effect.

Aldehyde dehydrogenase 1A1 (Homo sapiens), sequence (P00352 whole entry, looked up): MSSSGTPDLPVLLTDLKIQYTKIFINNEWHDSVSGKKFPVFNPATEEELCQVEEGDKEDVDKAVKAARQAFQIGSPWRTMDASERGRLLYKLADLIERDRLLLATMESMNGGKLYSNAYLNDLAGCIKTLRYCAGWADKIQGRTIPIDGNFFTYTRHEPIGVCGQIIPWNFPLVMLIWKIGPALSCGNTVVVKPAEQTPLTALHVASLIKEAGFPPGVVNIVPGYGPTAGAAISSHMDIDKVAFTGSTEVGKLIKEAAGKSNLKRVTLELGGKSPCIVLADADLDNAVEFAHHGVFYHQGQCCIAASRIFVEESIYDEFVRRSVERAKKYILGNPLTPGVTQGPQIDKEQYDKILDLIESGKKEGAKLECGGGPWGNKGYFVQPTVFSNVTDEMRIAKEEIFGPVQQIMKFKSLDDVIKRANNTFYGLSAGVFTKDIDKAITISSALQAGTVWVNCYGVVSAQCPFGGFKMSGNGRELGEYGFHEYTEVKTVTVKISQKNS

SMILES	activity, negative = inhibition	Potency
C=CCN(CC=C)S(=O)(=O)c1ccc(C(=O)Nc2nc3c(s2)CCc2ccccc2-3)cc1	2.39% (inactive)	
Cc1c(C(=O)N2CCOCC2)[nH]c2ccc(OCc3ccccc3)cc12	-9.79% (inactive)	
Cc1cccc(C)c1NC(=O)C1(C)c2cccc[n+]2CC(=O)N1Cc1cccs1 (stereo not drawn)	15.2% (inactive)	
CC(C(=O)O)n1cnc2sc3c(c2c1=O)CCCC3 (stereo not drawn)	4.67% (inactive)	
COc1cccc(C(=O)N2CCCC(CCC(=O)NCc3ccc(F)c(F)c3)C2)c1 (stereo not drawn)	-7.32% (inactive)	
CCN(C(=O)CSc1nc2ccccc2n1CC)C1CCS(=O)(=O)C1 (stereo not drawn)	6.03% (inactive)	
c1cncc(-c2nc(N3CCNCC3)c3ccccc3n2)c1	-3.04% (inactive)	
O=C(Cc1cc(=O)[nH][nH]1)N/N=C/c1ccccc1[N+](=O)[O-]	6.17% (inactive)	
CSc1ccc(S(=O)(=O)NCc2ccc(Cl)cc2)cc1		22.4 µM (active)
CCN(C(=O)COC(=O)/C=C/c1nc2ccccc2s1)C1CCS(=O)(=O)C1 (stereo not drawn)	-11.6% (inactive)	
CCOc1c2ccc(C(=O)NCc3ccc(OC(F)(F)F)cc3)cc2nn1C		3.16 µM (active)
COc1cccc(OC)c1C(=O)OCC(=O)/C(C#N)=C(\C)N	1.21% (inactive)	
Cc1ccc(NS(=O)(=O)c2c(C)[nH]c(=O)[nH]c2=O)cc1C	-15% (inactive)	
Cc1cccc(OCC(=O)Nc2ccccc2F)c1	-11% (inactive)	
COc1ccc2c(c1)C(c1cccs1)=NNC(c1cccnc1)=N2	-17.1% (inactive)	
CCOC(=O)CCCNC(=O)COC(=O)c1cc(Br)c(Br)s1	9.37% (inactive)	
Cc1ccc(NC(=O)CNCc2ccccn2)cc1S(=O)(=O)N(C)C	-2.4% (inactive)	
Cc1cc(C)cc(C(=O)N(CCc2ccccc2)C2=CC3CCC(C2)N3C)c1 (stereo not drawn)	8.36% (inactive)	
COc1cccc(OC)c1CN(C)C(=O)c1cnccc1C(F)(F)F	1.98% (inactive)	
O=C(NNC(=S)Nc1ccccc1)c1cccc(S(=O)(=O)N2CCOCC2)c1		28.2 µM (active)
CS(=O)(=O)N(CC(=O)NC1CCCC1)Cc1ccc(F)cc1	2.61% (inactive)	
Cc1ccc(Cl)c(NC(=O)CN(C)CC(=O)Nc2ccc(F)c(F)c2F)c1Cl	8.7% (inactive)	
O=C(CCN1CCN(C/C=C/c2ccccc2)CC1)Nc1cccc(F)c1	9.75% (inactive)	
C=CCOCCN(C)C1=NS(=O)(=O)c2ccccc21	11.4% (inactive)	
C=CCN1C(=O)C(O)(CC(=O)c2ccccn2)c2ccccc21 (stereo not drawn)		0.355 µM (active)
CC(C)(C)c1nnc(N/N=C/c2ccc(O)cc2)n(N)c1=O	-9.92% (inactive)	

SMILES	activity, negative = inhibition	Potency
CCOC(=O)c1c(C)oc2cc(Br)c(OCC(N)=O)cc12	2.21% (inactive)	
COC(=O)[C@H](C)[C@H]1C[C@]1(C)[C@H](NC(=O)OCc1ccccc1)c1ccccc1		inactive and 22.4 µM (active)
O=C1COc2ccc(C(=O)COC(=O)C3CC(O)CN3S(=O)(=O)c3ccc(Cl)cc3)cc2N1 (stereo not drawn)		5.01 µM (active)
NC(=O)Cc1ccc2sc(-c3ccccc3)nc2c1	9.05% (inactive)	
CC(C)(C)OC(=O)N1CCC(NC(=O)c2[nH]cnc2C(=O)N[C@@H](Cc2ccccc2)C(=O)OCc2ccccc2)CC1	-3.65% (inactive)	
O=c1cnnc(Nc2ccccc2F)[nH]1	9.78% (inactive)	
O=C1CC(c2ccccc2)CC(O)=C1C=NCCN1CCOCC1 (stereo not drawn)	-8.85% (inactive)	
N#CC1=C(N)OC2=C(C(=O)CCC2)C1C1CC=CCC1 (stereo not drawn)		10 µM (active)
CC1=NNC(=O)C1CCC(=O)N/N=C\c1cccc(Cl)c1 (stereo not drawn)	9.21% (inactive)	
O=C(NCc1cccs1)c1cc(-c2ccccn2)nc2ccc(Br)cc12	6.33% (inactive)	
CCC(=O)Nc1cccc(NC(=O)c2cccnc2)c1	-3.63% (inactive)	
C#Cc1ccc([C@@H]2C=C(C(=O)O)O[C@H](OCCCCO)C2)cc1	-7.97% (inactive)	
C/C(=N\NC(=O)COc1c(C)cccc1C)c1cccs1	-2.33% (inactive)	
COc1ccc(Cl)cc1C(=O)NNC(=S)NC1CCCC1	-2.74% (inactive)	
COc1ccc(CN(C)C(=S)Nc2ccc(Cl)cc2Cl)cc1	5.98% (inactive)	
COc1ccc(NC(=O)Cn2c(-c3ccc(OC)cc3)cn(-c3ccc(C)cc3)c2=O)cc1		15.8 µM (active)
COc1ccc2c(CN3CCN(S(=O)(=O)c4cccs4)CC3)cc(=O)oc2c1		14.1 µM (active)
CCCn1nc(Oc2nc(NC(C)C)nc(N(C)C)n2)ccc1=O	-0.45% (inactive)	
O=C(CO/N=C/c1ccccc1OC(F)F)NC1CCCC1	0.956% (inactive)	
COc1ccc(NC(=O)c2cc3nc(-c4ccccc4)cc(C)n3n2)cc1OC	-1.11% (inactive)	
CS(=O)(=O)N1CCc2cc(C(=O)Nc3ccccc3)ccc21	0.559% (inactive)	
Cc1c(Cl)c([N+](=O)[O-])nn1CCCC(=O)NC(C)c1ccccc1 (stereo not drawn)	-5.68% (inactive)	
CCOc1ccc(S(=O)(=O)Nc2ccncc2)c(C)c1C	3.06% (inactive)	
O=C(NC1CCCCC1)C1CCCN(S(=O)(=O)c2ccc(Br)s2)C1 (stereo not drawn)	2.8% (inactive)	
CCCCOCCCNC(=O)c1ccccc1OCC	3.62% (inactive)	
Cc1ccc(-n2c(C)cc(C(=O)CSc3nnc4ccccn34)c2C)cc1	8.95% (inactive)	

SMILES	activity, negative = inhibition	Potency
C=C(C)c1cccc(C(C)(C)NC(=O)NCCN(CC)CC)c1	7.9% (inactive)	
O=C(c1ccc(N2CCOCC2)c([N+](=O)[O-])c1)N1CCN(S(=O)(=O)c2cccs2)CC1	-2.66% (inactive)	
COc1cc(OC)c(-n2c(C)cc(C=O)c2C)cc1Cl		7.08 µM (active)
COc1ccc(C(=O)CSc2nnc(COc3ccccc3)n2Cc2ccco2)cc1		8.91 µM (active)
COc1cc(OC)c2c(-c3cccc(-c4cccc(N)c4)c3)cc(=O)oc2c1	10.4% (inactive)	
CCN(CC)CCNC(=O)C1c2ccccc2C(=O)N(C)C1c1cn(C)c2ccccc12 (stereo not drawn)	2.48% (inactive)	
Cc1ccc2c(C(=O)CN3CCCC3)c(C)[nH]c2c1	2.72% (inactive)	
O=S(=O)(NCC1CCCO1)c1ccc2ccccc2c1 (stereo not drawn)	-7% (inactive)	
CCC(C(=O)Nc1ccc2c(c1)OCCO2)c1ccccc1 (stereo not drawn)	-4.94% (inactive)	
Cc1cn(C2OC[C@@H](O)[C@@H]2CO)c(=O)[nH]c1=O (stereo partly drawn)	9.87% (inactive)	
CCc1n[nH]c(=S)n1/N=C/c1c[nH]c2ccc(Br)cc12	3.56% (inactive)	
CNC(=O)NC(=O)C(C)N1CCN(C/C=C/c2ccccc2)CC1 (stereo not drawn)	-7.23% (inactive)	
Cc1nc2ccc(C(=O)N3CCN(c4ccccc4)CC3)cc2s1	0.77% (inactive)	
OCCC1CN(Cc2cccc(OC3CCCC3)c2)CCN1Cc1ccsc1 (stereo not drawn)	3.75% (inactive)	
CN(C)/N=C/c1cc(Cl)cc([N+](=O)[O-])c1O	-14.1% (inactive)	
c1ccc(-c2cc(N3CCCCC3)c3ccccc3n2)cc1	-14.9% (inactive)	
COC(=O)CC1c2ccccc2C(Cc2ccc(OC)cc2)=C(C)N1C(=O)OC (stereo not drawn)	-1.14% [at 13.5 µM] (inactive)	
CC(C)Nc1nnc(SCC(=O)/C=C2\N(C)c3ccccc3C2(C)C)s1	-2.25% (inactive)	
O=C(c1ccc(C(F)(F)F)cc1)C1CCCN(C(=O)c2csnn2)C1 (stereo not drawn)	-3.94% (inactive)	
O=C1c2ccccc2C(=O)N1CCC(O)C[N+](=O)[O-] (stereo not drawn)		22.4 µM (active)
O=C(CSc1nnnn1-c1ccc(O)cc1)N1N=C(c2ccc3ccccc3c2)CC1c1ccccc1 (stereo not drawn)	6.07% (inactive)	
COc1ccc(/C=N/NC(=O)c2ccncc2)cc1CN1CCCc2ccccc21	-1.8% (inactive)	
O=C1C(=O)N(c2ccccc2)c2ccccc21		6.31 µM (active)
Cc1cc(-c2n[nH]c(=S)n2/N=C/C(Br)=C/c2ccccc2)n[nH]1		17.8 µM (active)
O=C(CCc1ccc(S(=O)(=O)N2CCOCC2)cc1)NN=C1CCCCCCC1	-9.69% (inactive)	
CN(C)C(CNC(=O)Cc1ccc([N+](=O)[O-])cc1)c1ccccc1 (stereo not drawn)	0.871% (inactive)	

SMILES	activity, negative = inhibition	Potency
NC(=O)C1CCN(Cc2nc3c(Br)cc(Br)cc3c(=O)[nH]2)CC1	4.31% (inactive)	
O=C(O)CSc1nnc(-c2ccc3c(c2)OCO3)n1-c1ccccc1	6.9% (inactive)	
Cc1ccc(OCC(=O)Nc2ccc(S(=O)(=O)Nc3ccccn3)cc2)cc1	-0.623% (inactive)	
Cc1ccc(-c2noc(CSc3nnc(-c4ccccc4)n3C)n2)cc1	-1.16% (inactive)	
Cn1c(N)c(C(=O)COC(=O)c2cnc(Cl)c(Cl)c2)c(=O)n(C)c1=O		8.91 µM (active)
Cc1c(Br)c([N+](=O)[O-])nn1CC(=O)Nc1sc2c(c1C(=O)OC(C)C)CCC(C)C2 (stereo not drawn)	11.3% (inactive)	
O=C(Nc1nnc(SCc2ccc(Cl)cc2Cl)s1)C1COc2ccccc2O1 (stereo not drawn)	-4.92% (inactive)	
Cn1cnc(C(F)(F)F)c1-c1ccc([N+](=O)[O-])cc1	18.6% (inactive)	
CC(C)n1c(=S)[nH]c2cc(C(F)(F)F)ccc21		31.6 µM (active)
COc1c(C)cc(C(=O)C2CCCN(S(=O)(=O)c3c(C)noc3C)C2)cc1C (stereo not drawn)	-2.76% (inactive)	
C/C(=C\c1ccco1)C1Nc2cccc3cccc(c23)N1		10 µM (active)
COC(=O)c1ccc(N(CC(=O)NC2CCCC2)C(=O)CNC(=O)c2ccco2)cc1	2.08% (inactive)	
COc1ccc(CNC(=O)CN2CCC(n3nnc4cc(F)ccc43)CC2)cc1	2.04% (inactive)	
CN(C)c1ccc(/C=C/C(=O)c2ccc(O)cc2)cc1[N+](=O)[O-]		17.8 µM (active)
Oc1ccc(-c2nncn2-c2ccccc2)cc1	-7.56% (inactive)	
COc1ccccc1-n1nnnc1S(=O)(=O)Cc1ccc(Cl)cc1		2.51 µM (active)
CCc1cc(CNC(=O)CC2C(=O)NCCN2CC2CCCCC2)on1 (stereo not drawn)	-11.7% (inactive)	
Cc1ccc(C(=O)c2c(NC(=O)c3ccccc3)sc(C)c2C)cc1		25.1 µM (active)
O=C(O)c1n[nH]nc1-c1ccccc1	-35.1% (inactive)	
NNC(=O)COc1ccc(C2SCCS2)cc1		3.98 µM (active)
CC(=O)N1CC(C)c2scc(C)[n+]2-c2ccccc21 (stereo not drawn)	15.2% (inactive)	
S=c1[nH]nc(-c2ccncc2)n1/N=C/c1ccccc1Cl	-2.83% (inactive)	
COC(=O)C(C)NC(=O)COc1ccc2ccccc2c1 (stereo not drawn)	1.95% (inactive)	
Cc1ccc(NC(=O)OCc2cncs2)cc1	7.64% (inactive)	
CNC(=S)N1CCC(NC(=O)C(Cc2ccc(F)cc2)NC(C)=O)CC1 (stereo not drawn)	0.163% (inactive)	
